The values below come from PubChem BioAssay (NCATS).

Results filed as inconclusive are left out. Unmarked numbers belong to inactive results. Calls follow the shape of the dose curve; as a rule, active = well fitted inhibition curve with a large enough effect; inconclusive = small, poorly fitted or top-dose-only effect; inactive = no such curve, though single readings can be large or run the other way.
% is scaled to controls: 0 for no effect and ±100 for the full control effect.

The test in a line: Primary qHTS for small molecule stabilizers of the endoplasmic reticulum resident proteome: Secreted ER Calcium Modulated Protein (SERCaMP) assay (AID 1508630). Particulars: SH-SY5Y GLuc-SERCaMP (Gaussia luciferase released on ER calcium loss) secretion, thapsigargin, luminescence; series mostly up to 38.4 µM; activity change, negative = inhibition: at the top concentration. An excerpt: Assay Provider: Brandon K. Harvey Ph.D.
National Institute on Drug Abuse, National Institutes of Health, Baltimore, MD
Endoplasmic reticulum (ER) dysregulation is associated with human pathologies including neurodegenerative, cardiovascular, muscular, and diabetic conditions. Maintenance of ER calcium is critical for functions of the ER and its depletion can lead to loss of ER resident proteins, in a process termed exodosis. Therapeutic compounds capable of attenuating the redistribution of ER proteins under pathological conditions may slow or stop disease progression. To identify such compounds, we performed a quantitative high-throughput screen (qHTS) using the SERCaMP assay, which monitors secretion of ER resident proteins triggered by calcium depletion.
SERCaMP was initially developed as a reporter of ER calcium homeostasis using a Gaussia luciferase with a modified signal peptide and carboxy-terminus (GLuc-SERCaMP), modifications that confer secretion of the reporter in response to ER calcium depletion (Henderson et al., 2014). The assay was used to screen 9,501 compounds, including a collection of drugs approved by the FDA (US), EMA (EU), NHI (Japan), and HC (Canada) regulatory agencies (Huang et al., 2011). Since the SERCaMP reporter reflects the exodosis phenomenon (Trychta et al., 2018a), compounds identified in the screen have the potential to prevent exodosis by different mechanisms such as stabilizing ER calcium or augmenting ERS retrieval.
1. Henderson, M.J., Wires, E.S., Trychta, K.A., Richie, C.T., and Harvey, B.K. (2014). SERCaMP: a carboxy-terminal protein modification that enables monitoring of ER calcium homeostasis. Mol Biol Cell 25, 2828-2839.
2. Huang, R., Southall, N., Wang, Y., Yasgar, A., Shinn, P., Jadhav, A., Nguyen, D.T., and Austin, C.P. (2011). The NCGC pharmaceutical collection: a comprehensive resource of clinically approved drugs enabling repurposing and chemical genomics. Sci Transl Med 3, 80ps16.
3. Trychta, K.A., Back, S., Henderson, M.J., and Harvey, B.K. (2018a). KDEL Receptors Are Differentially Regulated to Maintain the ER Proteome under Calcium Deficiency. Cell Rep 25, 1829-1840 e1826.
SEQUENCE No. (1, 2, 3, etc.); […] (e.g., Cells, Incubation, Reagent, etc.); VALUE and DESCRIPTION.
1; Reagent; 5 uL; 1000 SH-SY5Y cells per wells
3; Compound; 23 nL; Control inhibitor / compound library
5; Reagent; 100 nM; Thapsigargin
7; Reagent; 1 uL; 0.5x coelenterazine
8; Detection; Luminescence; ViewLux imaging system
NOTES (numbers refer to sequence above)
1; SH-SY5Y human neuroblastoma cells stably expressing GLuc-SERCaMP (SH-SY5Y-GLuc-ASARTDL) cells were seeded in 1,536 well white tissue culture treated plates (Corning, Cat# 7464) in DMEM-high glucose-sodium pyruvate (ThermoFisher Scientific, Cat #10569) supplemented with 10% bovine growth serum (Hyclone), 10 U/ml penicillin (Gibco), 10 ug/ml streptomycin (Gibco), and 20 mM HEPES.
2; Assay plates were incubated for 5 hour at 37C in a humidified incubator containing 5% CO2.
3; qHTS libraries (23 nl, final concentrations of 1.53 uM, 7.67 uM, 38.3 uM) or controls (neutral control: DMSO, positive control: dantrolene) were added using a Kalypsis pin-tool Robotic System equipped with 1536 pinheads.
4; Cells were then incubated for 16 hours at 37C, 5% CO2.
5; Thapsigargin was added at 100 nM to deplete ER calcium stores.
6; Cells were incubated for 4 hour (37 °C, 5% CO2)
7; Gaussia luciferase in the medium was measured by adding 1 ul of 0.5x coelenterazine (final concentration 0.07x) prepared in Gaussia Luciferase Glow Assay Buffer (Pierce), without addition of the Cell Lysis Buffer Reagent.
8; Luminescence was measured using a ViewLux […] CCD imaging system (Perkin Elmer) equipped with clear filters. […] The same controls were also used for the calculation of the Z' factor, a measure of assay quality control, as previously described (Zhang et al., 1999). […]
As to `COc1cc(C(=O)N2CCC(N3CCN(C)CC3)CC2)ccc1Nc1ncc2c(n1)N(C)c1ccccc1C(=O)N2C`, the “activity change, negative = inhibition” value is 116%.

Take `Clc1ccc2ncc(-c3cccc(NC4CNC4)n3)n2c1`: the “activity change, negative = inhibition” value was 0%.

Regarding `O=C(O)c1ccc2c(c1)nc(Nc1cccc(Cl)c1)c1ccncc12`, the “activity change, negative = inhibition” value is 87.4%.

For the compound `COc1ccc(-c2cc3c(C)nc(N)nc3n(C3CCC(OCCO)CC3)c2=O)cn1` (stereo not given), the “activity change, negative = inhibition” value was 111%.

With `O=C(NCCCNc1nc(Nc2cccc(NC(=O)N3CCCC3)c2)ncc1I)c1cccs1`, the “activity change, negative = inhibition” value was 0%.

`Cc1cnc(-c2cnc(NCCNc3ccc(C#N)cn3)nc2-c2ccc(Cl)cc2Cl)[nH]1`: the “activity change, negative = inhibition” value is 56.2%.

As for `Cc1nc2ccc(CN(C)c3ccc(C(=O)N[C@@H](CCC(=O)O)C(=O)O)s3)cc2c(=O)[nH]1`, the “activity change, negative = inhibition” value is 53.2%.

`Cn1c(=O)n(-c2ccc(C(C)(C)C#N)cc2)c2c3cc(-c4cnc5ccccc5c4)ccc3ncc21`: the “activity change, negative = inhibition” value was 91.9%.

For the compound `O=c1c2ccccc2nc2n1CCc1c-2[nH]c2ccccc12`, the “activity change, negative = inhibition” value is 70.6%.

As to `Nc1ccn([C@@H]2CS[C@H](CO)O2)c(=O)n1`, the “activity change, negative = inhibition” value is 11.8% [at 76.3 µM].

For `COc1cc(C)c(Sc2cnc(NC(=O)c3ccc(CNC(C)C(C)C)cc3)s2)cc1C(=O)N1CCN(C(C)=O)CC1` (stereo not given), the “activity change, negative = inhibition” value is 473%.

Regarding `Cc1[nH]nc2ccc(-c3cncc(OC[C@@H](N)Cc4ccccc4)c3)cc12`, the “activity change, negative = inhibition” value was 0%.

Consider `COc1ccc(F)c(F)c1C(=O)c1cnc(NC2CCN(S(C)(=O)=O)CC2)nc1N`, for which the “activity change, negative = inhibition” value is 0%.

Turning to `CN1c2cc(O)c(N=NC(N)=O)cc2CC1S(=O)(=O)O` (stereo not given), the “activity change, negative = inhibition” value was -28.1%.

Turning to `Nc1nc(Nc2ccc(S(N)(=O)=O)cc2)nn1C(=O)c1c(F)cccc1F`, the “activity change, negative = inhibition” value was 103%.

With `C=CC(=O)Nc1cccc(Oc2nc(Nc3ccc(N4CCN(C)CC4)cc3OC)ncc2Cl)c1`, the “activity change, negative = inhibition” value is 412%.

With `CC(NCc1ccc2c(c1)nc(NC(=O)c1ccc(-c3cn[nH]c3)s1)n2CC(C)(C)O)C(C)(C)C` (stereo not given), the “activity change, negative = inhibition” value is 228%.

Consider `Cn1c(CNc2ccc(C(=N)N)cc2)nc2cc(C(=O)N(CCC(=O)O)c3ccccn3)ccc21`, for which the “activity change, negative = inhibition” value was 75.3% [at 21.6 µM].

`O=C(C=Cc1cccc(S(=O)(=O)Nc2ccccc2)c1)NO`: the “activity change, negative = inhibition” value was 142% [at 76.3 µM].

For `CNC(=O)c1ccc(N2C(=S)N(c3cnc(C#N)c(C(F)(F)F)c3)C(=O)C23CCC3)cc1F`, the “activity change, negative = inhibition” value was 39%.

With `C[C@]1(CO)CN(c2cc(C(=O)Nc3ccc4c(c3)-c3c(c(C(N)=O)nn3-c3ccc(F)cc3)CC4)c(Cl)cn2)C[C@@]1(C)CO`, the “activity change, negative = inhibition” value is 97.6%.

For `C=CC(=O)Nc1cccc(Oc2nc(Nc3ccc(N4CCN(C)CC4)cc3)ncc2Cl)c1`, the “activity change, negative = inhibition” value was 297%.

As to `C=C1C(=CC=C2CCCC3(C)[C@@H]([C@H](C)C=CC=CC(O)(CC)CC)CC[C@@H]23)C[C@@H](O)C[C@@H]1O` (stereo not given in full), the “activity change, negative = inhibition” value was 36.1%.

Consider `Cc1nc(N)ncc1-c1nc(N2CCOCC2)c2sc(C(C)(C)O)cc2n1`, for which the “activity change, negative = inhibition” value is 8.08%.

Consider `Nc1ccc(S(=O)(=O)Nc2ncccn2)cc1`, for which the “activity change, negative = inhibition” value was 53.9%.

Consider `COC(=O)Nc1ccc(-c2nc(N3CCOCC3)c3cnn(C4CCN(Cc5cccnc5)CC4)c3n2)cc1`, for which the “activity change, negative = inhibition” value was 83%.

Consider `CCC1=C[C@@H]2CN(C1)Cc1c([nH]c3ccccc13)[C@@](C(=O)OC)(c1cc3c(cc1OC)N(C)[C@@H]1[C@@](O)(C(=O)OC)[C@H](OC(C)=O)[C@]4(CC)C=CCN5CC[C@]31[C@@H]54)C2`, for which the “activity change, negative = inhibition” value was 98.4%.

`CC1(C)OC2=C(C(=O)c3ccccc3C2=O)[C@H](NCc2ccccc2)[C@H]1O`: the “activity change, negative = inhibition” value is 42.4%.

As to `COc1ccc(-n2nc(C(N)=O)c3c2C(=O)N(c2ccc(N4CCCCC4=O)cc2)CC3)cc1`, the “activity change, negative = inhibition” value was 44.6%.

For the compound `CCCNC(=O)Nc1ccc(Oc2ncnc3cc(OC)c(OC)cc23)cc1Cl`, the “activity change, negative = inhibition” value was 42.2%.

Consider `O=C(O)CO.[NH2-].[NH2-].[Pt+2]`, for which the “activity change, negative = inhibition” value was 0%.

Consider `CC(=O)OCC(=O)[C@@]1(O)[C@H](C)C[C@H]2[C@@H]3C=C(C)C4=Cc5c(cnn5-c5ccccc5)C[C@]4(C)[C@@H]3[C@@H](O)C[C@@]21C`, for which the “activity change, negative = inhibition” value is 62%.

Consider `Nc1ccn([C@@H]2O[C@H](CO)[C@H](O)C2(F)F)c(=O)n1`, for which the “activity change, negative = inhibition” value is 55.3%.

In the case of `CNC(=O)c1cc(Oc2ccc(NC(=O)Nc3cc(C(C)(C)C)nn3-c3ccc4ncccc4c3)c(F)c2)ccn1`, the “activity change, negative = inhibition” value is 34.2%.

`O=C(O)C1(Cc2cccc(Nc3nccs3)n2)CCC(Oc2cccc(Cl)c2F)CC1` (stereo not given): the “activity change, negative = inhibition” value was 0%.

Regarding `CC[C@@H]1C(=O)N(C)c2cnc(Nc3ccc(C(=O)NC4CCC(N5CCN(CC6CC6)CC5)CC4)cc3OC)nc2N1C(C)C` (stereo not given in full), the “activity change, negative = inhibition” value was 0%.

For the compound `Cc1ccc(-c2ncn(-c3ccc(Nc4nccc(-c5cccc(N6CCOCC6)c5)n4)cc3)n2)cn1`, the “activity change, negative = inhibition” value is 137%.

Consider `CC[C@H]1CN2CCc3cc(OC)c(OC)cc3[C@H]2C[C@@H]1C[C@@H]1NCCc2cc(OC)c(OC)cc21`, for which the “activity change, negative = inhibition” value is 391%.

On to `CCCCCCCCCC(=O)N[C@@H](Cc1c[nH]c2ccccc12)C(=O)N[C@H](CC(N)=O)C(=O)N[C@@H](CC(=O)O)C(=O)N[C@@H]1C(=O)NCC(=O)N[C@@H](CCCN)C(=O)N[C@@H](CC(=O)O)C(=O)N[C@H](C)C(=O)N[C@@H](CC(=O)O)C(=O)NCC(=O)N[C@H](CO)C(=O)N[C@@H]([C@@H](C)CC(=O)O)C(=O)N[C@@H](CC(=O)c2ccccc2N)C(=O)O[C@@H]1C`, for which the “activity change, negative = inhibition” value is 29.8%.

Regarding `Cn1cc(-c2ccncc2)c(-c2ccc(OCc3ccc4ccccc4n3)cc2)n1`, the “activity change, negative = inhibition” value is 131%.
